From ChEMBL document CHEMBL5606460, “ASAP - DENV-2 NS2B-NS3 protease fluorescence single point” (2024) come the findings set out here.

This test concerns the target Genome polyprotein (dengue virus type 2) (UniProt P29990).
The mark [1] stands for this setting: Thailand/16681/1984, Concentration 25.0 uM, Number of replicates 1.0.

Among all 2,000 compounds or so, about 110 (5.5%) showed an effect of 50% or more. This is one part of a sample in which strong results are shown more often than they occur.

Regarding `N#Cc1cccc(-c2nc3c(C(=O)NCc4ccccc4)cc(Cl)cc3[nH]2)c1`, the inhibition (usually the change of the read-out against control, counted positive when it falls) is -4.99% (Thailand/16681/1984, Concentration 99.5 uM, Number of replicates 2.0, Standard deviation 0.16663009439873022 %) and 8.64% (Thailand/16681/1984, Concentration 295.6 uM, Number of replicates 2.0, Standard deviation 26.28702583112172 %). On to `N#Cc1cccc(-c2nc3c(C(=O)Nc4ccccc4)cc(Cl)cc3[nH]2)c1`, for which the inhibition reads like this: (Thailand/16681/1984, Concentration 99.5 uM, Number of replicates 2.0, Standard deviation 7.963520922762683 %) 14.4%; (Thailand/16681/1984, Concentration 295.6 uM, Number of replicates 2.0, Standard deviation 58.7613445679075 %) 56.6%. `CCc1ccc(-c2ccccc2C(=O)Nc2cnn(C)c2)c(F)c1`: the inhibition reads like this: (Thailand/16681/1984, Concentration 49.5 uM, Number of replicates 2.0, Standard deviation 0.8455770066617545 %) -0.985%; (Thailand/16681/1984, Concentration 99.01 uM, Number of replicates 2.0, Standard deviation 1.2261793384720772 %) -0.538%; (Thailand/16681/1984, Concentration 198.0 uM, Number of replicates 2.0, Standard deviation 2.01798052784263 %) 0.736%. In the case of `CCn1ncc(-c2ccccc2C(=O)Nc2cnn(C)c2)c1F`, the inhibition by setting is: (Thailand/16681/1984, Concentration 49.5 uM, Number of replicates 2.0, Standard deviation 1.7362397615810676 %) -3.37%; (Thailand/16681/1984, Concentration 99.01 uM, Number of replicates 2.0, Standard deviation 3.5632406540879202 %) -3.71%; (Thailand/16681/1984, Concentration 198.0 uM, Number of replicates 2.0, Standard deviation 2.004108271976906 %) -1.89%. As for `COc1c(Cl)cccc1NC(=O)C1CCN(c2ccc(C=O)cc2)CC1`, the inhibition under setting [1] turned out to be 13.9%. Still for that read-out and setting: in the case of `C[C@H]1CCC[C@H](C)N1CCNC(=O)C1CCN(c2ccc(C=O)cc2)CC1` it was 12.4%. `CNC(=O)c1cn(C[C@H]2CCCN2C(=O)c2cccc3ncsc23)nn1`: the inhibition runs as follows: (Thailand/16681/1984, Concentration 49.5 uM, Number of replicates 2.0, Standard deviation 0.1358580059513503 %) 0.293%; (Thailand/16681/1984, Concentration 99.01 uM, Number of replicates 2.0, Standard deviation 0.18464096005398162 %) 0.707%; (Thailand/16681/1984, Concentration 198.0 uM, Number of replicates 2.0, Standard deviation 0.18359188284769695 %) 0.879%.

For the compound `O=Cc1ccc(N2CCC(C(=O)NCc3ccc(Br)s3)CC2)cc1`, the inhibition under setting [1] came to 12.4%.

In the case of `Cn1ncc2c(C(=O)Nc3ccc4c(c3)CNC4)cc(-c3cccnc3)nc21`, the inhibition was -0.716% (Thailand/16681/1984, Concentration 99.5 uM, Number of replicates 2.0, Standard deviation 0.6966055883154065 %) and 16.8% (Thailand/16681/1984, Concentration 295.6 uM, Number of replicates 2.0, Standard deviation 0.8690208118243027 %). Take `O=C(Nc1ccc2c(c1)CNC2)c1cc(Cl)cc(C(F)(F)F)n1`: the inhibition by setting is: (Thailand/16681/1984, Concentration 99.5 uM, Number of replicates 2.0, Standard deviation 0.07984298981903766 %) 98%; (Thailand/16681/1984, Concentration 295.6 uM, Number of replicates 2.0, Standard deviation 0.03008678069059277 %) 99.8%.

On to `N#Cc1cccc(NC(=O)c2cccc(OCc3c(Cl)cccc3Cl)c2)c1`, for which the inhibition runs as follows: (Thailand/16681/1984, Concentration 49.5 uM, Number of replicates 2.0, Standard deviation 0.9750482899240065 %) 1.9%; (Thailand/16681/1984, Concentration 99.01 uM, Number of replicates 2.0, Standard deviation 10.511808397875392 %) 16.1%; (Thailand/16681/1984, Concentration 198.0 uM, Number of replicates 2.0, Standard deviation 5.918696266313343 %) 7%.

Turning to `N#Cc1cccc(-c2nc3c(C(=O)Nc4ccc5c(c4)CNC5)cc(Cl)cc3[nH]2)c1`, the inhibition (Thailand/16681/1984, Concentration 99.5 uM, Number of replicates 2.0, Standard deviation 0.0717454001083366 %) is 96.4% and the inhibition (Thailand/16681/1984, Concentration 295.6 uM, Number of replicates 2.0, Standard deviation 0.16315483385791593 %) turned out to be 93.6%. Regarding `Cc1cnccc1NC(=O)c1cccc(C(F)(F)F)n1`, the inhibition (Thailand/16681/1984, Concentration 49.5 uM, Number of replicates 2.0, Standard deviation 0.6191824281934856 %) is 0.024%; the inhibition (Thailand/16681/1984, Concentration 99.01 uM, Number of replicates 2.0, Standard deviation 1.7542746720133946 %) was -0.908%; the inhibition (Thailand/16681/1984, Concentration 198.0 uM, Number of replicates 2.0, Standard deviation 1.379232208237382 %) is -0.988%.

For the compound `N#Cc1cccc(-c2nc3c(C(=O)NCc4ccccn4)cc(Cl)cc3[nH]2)c1`, the inhibition (Thailand/16681/1984, Concentration 99.5 uM, Number of replicates 2.0, Standard deviation 0.024300186977441064 %) was -1.93% and the inhibition (Thailand/16681/1984, Concentration 295.6 uM, Number of replicates 2.0, Standard deviation 0.2349015826654049 %) came to 5.47%.

As to `CCCOc1ccc(NC(=O)C2CCN(c3ccc(C=O)cc3)CC2)cc1`, the inhibition under setting [1] was 0.636%. The same measure, in the same setting: with `O=Cc1ccc(N2CCC(C(=O)N3CCN(C(c4ccc(F)cc4)c4ccc(F)cc4)CC3)CC2)cc1` the figure was 1.35%.

Take `COc1cccc(Cn2ncc(C3CCNCC3)c2C)n1`: the inhibition was -2.28% (Thailand/16681/1984, Concentration 49.5 uM, Number of replicates 2.0, Standard deviation 0.6865140838852157 %); -0.708% (Thailand/16681/1984, Concentration 99.01 uM, Number of replicates 2.0, Standard deviation 1.8857815426916016 %); -0.083% (Thailand/16681/1984, Concentration 198.0 uM, Number of replicates 2.0, Standard deviation 1.685903611817113 %). In the case of `O=Cc1ccc(N2CCC(C(=O)NCCCn3nccc3C3CC3)CC2)cc1`, the inhibition under setting [1] came to 15.6%.

Take `O=Cc1ccc(N2CCC(C(=O)Nc3cc(C(F)(F)F)ccn3)CC2)cc1`: under setting [1], the inhibition is 10.8%. As to `Cc1cc(CO)c2cccc(Cc3cccc(NC(=O)c4nc(C5CCNCC5)oc4C)c3)c2n1`, the inhibition is -2.68% (Thailand/16681/1984, Concentration 49.95 uM, Number of replicates 2.0, Standard deviation 2.427412589513284 %) and -3.1% (Thailand/16681/1984, Concentration 99.9 uM, Number of replicates 2.0, Standard deviation 2.040383474434353 %). As for `Cc1cc(CO)c2cccc(C[C@H](NC(=O)c3nc(C4CCNCC4)oc3C)C(=O)O)c2n1`, the inhibition is, setting by setting: (Thailand/16681/1984, Concentration 49.95 uM, Number of replicates 2.0, Standard deviation 0.8080216779744858 %) 2.79%; (Thailand/16681/1984, Concentration 99.9 uM, Number of replicates 2.0, Standard deviation 0.4573836691864076 %) 10%. On to `Cc1cc(CO)c2cccc(Cc3ccccc3NC(=O)c3nc(C4CCNCC4)oc3C)c2n1`, for which the inhibition is, setting by setting: (Thailand/16681/1984, Concentration 49.95 uM, Number of replicates 2.0, Standard deviation 1.1742415452444355 %) 3.36%; (Thailand/16681/1984, Concentration 99.9 uM, Number of replicates 2.0, Standard deviation 2.967451033370285 %) 69.9%. With `Cc1cc(CO)c2cccc(NC(=O)c3nc(C4CCNCC4)oc3C)c2n1`, the inhibition by setting is: (Thailand/16681/1984, Concentration 49.95 uM, Number of replicates 2.0, Standard deviation 36.17788639576005 %) 67.7%; (Thailand/16681/1984, Concentration 99.9 uM, Number of replicates 2.0, Standard deviation 0.36888000776056334 %) 98.7%.
